Bioassay records: PubChem BioAssay, Broad Institute
An excerpt weighted towards active compounds, which were near 3.9% of everything screened.
Glyco luc inh = increase of ERlucT glycosylation luciferase signal, primary screen, N-linked glycosylation inhibitor project, D54 ERlucT cells, luminescence, set 2 | D54 ERlucT glycosylation luciferase reporter, 24 h; percent of 100 nM tunicamycin response | reporter increase, % at 12.5 µM | actives 0.23% (n = 360,000);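 active = mean luciferase reporter signal, scaled so untreated is 0 and the glycosylation-blocking control 100, at or above a set limit in every replicate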;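 also: luciferase carries N-glycosylation sites so blocking glycosylation raises the light; 0% = median of neutral control wells and 100% = median of 100 nM tunicamycin wells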
ALR H2O2 inh = inhibitors of human ALR sulfhydryl oxidase, primary screen, biochemical, H2O2 detection, HRP-luminol luminescence, single point. purified ALR, DTT oxidation. inhibition, % (concentration not given with the values). actives 3.8% (n = 290,000). AID 485317, 2010;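 active = mean replicate inhibition above about 79%, with every replicate also reaching it, limit read from the data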
Target sequence (P55789 whole entry, looked up): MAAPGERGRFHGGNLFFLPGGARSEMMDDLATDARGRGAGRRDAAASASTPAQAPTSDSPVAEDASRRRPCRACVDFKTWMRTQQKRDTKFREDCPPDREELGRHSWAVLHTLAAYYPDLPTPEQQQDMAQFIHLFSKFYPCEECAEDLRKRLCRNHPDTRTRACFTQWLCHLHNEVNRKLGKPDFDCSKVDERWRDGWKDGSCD
Casp6 inh = human caspase-6 inhibitors, primary screen, biochemical, VEID-R110 fluorescence, single point, set 2; P55212; purified caspase-6, Z-VEID-R110 cleavage fluorescence; inhibition, % at 12.5 µM; actives 0.53% (n = 350,000);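 active = mean inhibition across replicates at least about 35%, with every replicate also reaching that limit, limit read from the data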;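 also: 0% = median of neutral control wells and 100% = no fluorescence left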
Target sequence (P55212 24-179 limits assumed): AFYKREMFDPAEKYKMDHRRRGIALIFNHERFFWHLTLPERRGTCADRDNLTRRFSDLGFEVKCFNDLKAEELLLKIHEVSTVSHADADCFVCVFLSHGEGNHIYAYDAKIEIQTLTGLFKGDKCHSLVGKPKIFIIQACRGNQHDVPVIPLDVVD
Target sequence (P55212 194-293 limits assumed): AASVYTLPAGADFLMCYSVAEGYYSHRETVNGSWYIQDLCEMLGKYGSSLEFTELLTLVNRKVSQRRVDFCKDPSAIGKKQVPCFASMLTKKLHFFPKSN
NSD2 HMT inh = NSD2 histone methyltransferase inhibitors, primary screen, biochemical, AlphaScreen, single concentration, set 2. NSD2 peptide methylation, 120 min. inhibition, % at 12.5 µM. actives 0.54% (n = 310,000). AID 743445, 2014; in the data active = inhibition above about 50%
CDK5 inh = inhibitors of human CDK5/p35 kinase, primary screen, biochemical, single concentration. Recombinant CDK5/p35, ADP-Glo luminescence, 60 min. inhibition, % at 10 µM. Cyclin-dependent kinase 5 (Homo sapiens) + Cyclin-dependent kinase 5 activator 1 (Homo …. actives 0.01% (n = 330,000). AID 488839, 2010;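 active = highest replicate inhibition of at least 50% and at least 75% of replicates reaching 50%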;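 also: plate controls were DMSO neutral control for no effect and GW8510 at 10 µM for full effect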
Mot1-301 SUMO = yeast Mot1-301 growth rescue at high temperature, primary screen, SUMOylation pathway inhibitor project, S. cerevisiae, ATP luminescence, 38.5C; S. cerevisiae Mot1-301 growth rescue; percent above DMSO median, 100 means doubled; growth rescue, % at 18.8 µM; actives 1% (n = 320,000); AID 2716, 2010;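 active = every valid replicate shows activation above 250% relative to neutral control wells; inactive = the rest, any valid replicate at or below 250%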;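 also: OY570 slx delta 5 strain wells were the positive control but not used for scaling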
Numbers without * were called inactive; . = not tested or not shown.

SMILES | Glyco luc inh | ALR H2O2 inh | Casp6 inh | NSD2 HMT inh | CDK5 inh | Mot1-301 SUMO
CC1CN(CC(O)COc2ccc(C(C)C)cc2)CC(C)O1 (centres undefined) | 1.6 | 0.6 | . | . | 0.3 | 326.2*
CC1=C(C(=O)Nc2cc(-c3cccc(F)c3)[nH]n2)C2(CCCCC2)OC1=O | -2.5 | 85.8* | 7.4 | . | -0.6 | -9.2
O=C(N[C@H]1CC[C@H](CC(=O)N2CCCCC2)O[C@H]1CO)c1cccc(F)c1 | . | . | -8.3 | . | . | .
COc1ccc(/C=C/C(=O)c2ccc(Cl)s2)cc1O | 28.0* | 49.6 | . | 8.9 | 1.9 | -5.7
CN(C)/C=C/C(=O)c1ccc(Br)s1 | -2.2 | 91.7* | -2.2 | 1.9 | 1.3 | -7.3
COc1ccc(OC)c(NC(=O)COC(=O)CCNc2ccccc2OC)c1 | 0.5 | 98.1* | 0.7 | 6.4 | 0.8 | 7.3
COc1cccc(/C=N/NC(=O)CNC(=O)c2ccc3c(c2)OCCO3)c1O | -0.2 | 93.7* | . | -0.2 | -1.9 | 11.4
COc1ccc(-c2nc(CS(=O)CC(=O)N3CCOCC3)c(C)o2)cc1OC (centres undefined) | 1.9 | 99.5* | 0.6 | 5.8 | -0.6 | 138.9
CCc1c(C)sc(NC(=O)c2cc(C3CC3)on2)c1C#N | -0.5 | 94.4* | -0.1 | . | 0.7 | -8.3
N/C(=N\OC(=O)Cc1ccc([N+](=O)[O-])cc1)c1cccc(Br)c1 | -4.7 | 98.6* | 1.6 | 9.2 | 0.4 | -11.5
Fc1ccc(-c2nc3cnccn3c2NC2CCCC2)cc1 | -0.2 | 99.3* | -5.5 | -1.9 | -1.8 | -4.9
COc1ccc(NC(=O)Nc2ccc3c(c2)CC(=O)N([C@H](C)CO)C[C@H](C)[C@H](CN(C)C(=O)Nc2ccc(OC)cc2)O3)cc1 | . | . | 0.6 | . | . | .
O=[N+]([O-])c1cc(Br)c(O)c(C=Nc2ccc(N3CCOCC3)cc2)c1 | 3.6 | 12.0 | 12.3 | 3.1 | 0.6 | 120.7
CCCNC(=O)[C@@H]1[C@@H](CO)[C@@H]2Cn3c(ccc(C4=CCCCC4)c3=O)[C@@H]2N1C(=O)c1cnccn1 | . | . | 1.1 | . | . | .
COc1ccc(Nc2c3c(nc4ccccc24)CCC3)c(OC)c1 | 9.9 | 98.6* | 1.5 | 4.1 | 0.5 | 21.2
COc1ccc(C#Cc2cnc3c(c2)C(=O)N([C@@H](C)CO)C[C@H](C)[C@H](CN(C)C)O3)cc1 | . | . | -1.6 | . | . | .
Cc1cccc(/C=N/NC(=O)c2ccc3c(c2)OCCO3)c1O | -20.0 | 13.6 | 2.4 | . | 0.3 | -6.0
CC1CC(Nc2ccccc2)c2ccccc2N1C(=O)c1ccco1 (centres undefined) | 0.8 | 98.7* | -4.2 | 2.6 | 1.4 | -7.2
O=C1NC(=Nc2ccc(Cl)cc2)/C(=C/c2ccco2)S1 | -0.1 | 86.8* | 7.1 | 11.5 | 0.2 | -9.8
Cc1ccc(-c2nn(CCC(=O)O)cc2/C=C\C(=O)c2ccc(Br)cc2)cc1 | 7.2 | 97.4* | 4.3 | 25.1 | -3.1 | 7.0
Cc1ccc(-n2c(N)cc(=O)nc2SCC(=O)N2CCN(c3ccccc3)CC2)cc1 | 2.9 | 97.5* | 2.8 | 0.4 | -0.6 | -16.5
COc1cc(NC(=O)CSc2ccc(-c3ccco3)nn2)cc(OC)c1 | -2.3 | 98.2* | 7.2 | 2.7 | -0.8 | 13.8
COC(=O)c1ccc(NC(=O)CSc2nc(=O)cc(N)n2-c2ccccc2)cc1 | 1.7 | 98.9* | -1.4 | -0.1 | -4.0 | -6.7
CN1C(=O)c2cc(NC(=O)NCc3ccccc3)ccc2OC[C@H]2O[C@H](CC(=O)O)CC[C@H]21 | . | . | -0.6 | . | . | .
CN(C)CC(=O)N1[C@@H]2c3ccc(C4=CCCC4)c(=O)n3C[C@H]1[C@H](CO)[C@H]2C(=O)NCC1CC1 | . | . | -0.3 | . | . | .
SMILES | Glyco luc inh | ALR H2O2 inh | Casp6 inh | NSD2 HMT inh | CDK5 inh | Mot1-301 SUMO
CCOC(=O)c1c(NC(=O)C2C3C=CC(C3)C2C(=O)O)sc2c1CCCC2 (centres undefined) | 0.5 | 20.2 | 0.8 | -3.0 | -1.1 | -0.3
CCCNC(=O)[C@H]1[C@H](CO)[C@H]2Cn3c(ccc(-c4ccccc4)c3=O)[C@H]2N1CC | . | . | -3.1 | . | . | .
C[C@H]1CN([C@@H](C)CO)C(=O)c2cccc(NC(=O)Nc3ccc4c(c3)OCO4)c2O[C@H]1CN(C)C(=O)NC1CCCCC1 | . | . | -1.5 | . | . | .
CCCC(=O)Nc1ccc2c(c1)C(=O)N(C)C[C@H](OC)[C@@H](C)CN(C(=O)c1ccncc1)[C@H](C)CO2 | . | . | -1.9 | . | . | .
COc1cccc(C=Nc2ccc(N3CCOCC3)cc2)c1O | 1.1 | 98.7* | -2.9 | 1.4 | 0.3 | 1.5
COc1cccc(/C=N/NC(=O)C(=O)NCc2cccnc2)c1O | 2.9 | 32.2 | . | -15.0 | 2.9 | -0.2
CC(=O)N[C@H]1CC[C@@H](CCNC(=O)C2CCCC2)O[C@H]1CO | . | . | 7.8 | . | . | .
COc1ccc(C(CC(=O)N2CCOCC2)c2c(OC)cc(OC)c3ccc(=O)oc23)cc1 (centres undefined) | -1.3 | . | 2.8 | . | -0.8 | -5.1
Cc1ccc(Sc2ncccc2C(=O)NCc2cc([N+](=O)[O-])ccc2O)cc1C | 1.0 | 89.2* | 1.9 | 15.5 | -0.5 | 1.4
Cc1noc(C)c1NC(=O)Nc1cccc2c1O[C@H](CN(C)C(=O)NC1CCCCC1)[C@@H](C)CN([C@@H](C)CO)C2=O | . | . | 0.9 | . | . | .
C[C@H](C(=O)N(C)C[C@@H]1OCc2ccccc2-c2c(n(C)c3ccccc23)C(=O)N([C@@H](C)CO)C[C@@H]1C)c1ccccc1 | . | . | 1.6 | . | . | .
COc1ccc2oc(C)c(C(=O)NN)c2c1 | -0.5 | 85.3* | -0.1 | 1.7 | -0.7 | 2.2
C[C@H](CO)N1C[C@H](C)[C@@H](CN(C)C(=O)Nc2ccc(F)cc2)Oc2ccc(NC(=O)NC3CCCCC3)cc2CC1=O | . | . | -1.8 | . | . | .
Cc1csc(=N)n1-c1ccc(Cl)cc1 | 0.1 | 96.3* | -1.6 | 2.2 | 0.6 | 20.4
CCC(=O)N1C[C@@H](C)[C@@H](OC)CN(C)C(=O)c2ccc(NC(=O)c3ccc(F)cc3)cc2OC[C@@H]1C | . | . | 0.1 | . | . | .
CCCOP(=O)(OCCC)C1(Nc2ccc(C)cc2)CCCCC1 | -3.2 | 93.3* | . | 0.1 | -0.4 | 4.7
Cc1nc2scc(C)n2c(=O)c1S(=O)(=O)N1CCN(c2ccccc2)CC1 | -0.3 | 74.2 | -1.3 | 5.8 | 1.8 | 175.9
CSC(=NC#N)N1CCN(c2ccccc2)CC1 | -1.0 | 76.2* | . | 2.7 | -3.8 | 10.6
CCOC(=O)N1CCN(C(=O)c2ccc3c(=O)n(-c4ccc(OC)cc4)c(=S)[nH]c3c2)CC1 | 0.4 | 1.4 | . | -0.9 | 0.7 | -10.9
COc1ccc(Br)cc1C(=O)Nc1ccc(C(=O)NCC(C)C)cc1 | 0.2 | 1.6 | 4.7 | 1.4 | -2.2 | 3.0
C[C@@H]1CN([C@H](C)CO)C(=O)Cc2cc(NC(=O)Cn3cnnn3)ccc2O[C@H]1CN(C)S(=O)(=O)c1cccs1 | . | . | 0.4 | . | . | .
